# Unmarked numbers belong to inactive results. Results filed as inconclusive are left out. Calls of active or inactive are those of the source. Unless noted, the call rests on the fitted dose curve; in most records, active means well fitted curve in either direction with a large enough effect (not every such curve was filed as active); inconclusive means small, poorly fitted or top-dose-only effect, or another doubt; inactive means flat fitted curve, though single readings scatter.
# Assays:
# [1] = biological target: Lysosomal acid glucosylceramidase (Homo sapiens) (UniProt P04062); experiment: Glucocerebrosidase-p2 (AID 348; in the data active means potency below about 10 µM; further: potency means the concentration at half of the fitted maximal effect); details: purified GBA, blue fluorogenic substrate, 40 min
# Sequence of Lysosomal acid glucosylceramidase (Homo sapiens) (P04062 whole entry, looked up): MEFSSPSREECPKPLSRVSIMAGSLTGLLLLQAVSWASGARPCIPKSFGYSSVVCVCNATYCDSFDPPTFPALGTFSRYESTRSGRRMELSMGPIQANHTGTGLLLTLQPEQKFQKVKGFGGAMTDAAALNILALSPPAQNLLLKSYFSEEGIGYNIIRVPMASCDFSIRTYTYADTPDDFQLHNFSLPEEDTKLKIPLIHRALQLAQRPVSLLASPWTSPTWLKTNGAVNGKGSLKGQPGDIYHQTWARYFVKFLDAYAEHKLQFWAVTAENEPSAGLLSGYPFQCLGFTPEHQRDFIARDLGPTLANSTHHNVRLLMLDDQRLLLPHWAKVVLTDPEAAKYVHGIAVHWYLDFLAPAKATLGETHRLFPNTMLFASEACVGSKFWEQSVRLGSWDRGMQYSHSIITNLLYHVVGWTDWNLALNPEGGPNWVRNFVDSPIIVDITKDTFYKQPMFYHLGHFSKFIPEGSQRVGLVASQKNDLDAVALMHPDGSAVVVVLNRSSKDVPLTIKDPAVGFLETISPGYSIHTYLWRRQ
# Method in brief: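 Normal human glucocerebrosidase (0.2 nM) with blue fluorogenic substrate (80 uM final) in citrate/phosphate pH 5.9 with 10mM sodium taurocholate, 0.01% tween-20; 40 min RT, NaOH/glycine stop; fluorescence Ex 365/Em 440; AC50 from a titration from 0.6 nM upwards.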
# [2] = AP1 Signaling Pathway (AID 357); details: ME-180 AP-1-bla reporter, EGF-induced, beta-lactamase ratio, 5 h; at 7.69 µM (top of the series) unless noted;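 further: ME-180 reporter cells stimulated with EGF at its EC50 level; on the % scale 0 is the no-effect control and ±100 the full control effect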
# Method in brief: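 Modulation of EGF-driven AP-1 transcription was assessed with a beta-lactamase reporter in ME-180 cells. Compound and EC50 EGF were co-incubated 5 hours at 37 °C before 2.5-hour CCF4 loading at room temperature and dual-emission reading.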
# [3] = biological target: Cytochrome P450 1A2 (Homo sapiens) (UniProt P05177); experiment: p450-cyp1a2 (AID 410; calls by dose curve; further: potency means the concentration at half of the fitted maximal effect;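 on activity change, negative = inhibition: -100% = full effect of reference inhibitor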); details: recombinant CYP1A2, luciferin-ME demethylation, luminescence; series mostly up to 11.4 µM
# Sequence of Cytochrome P450 1A2 (Homo sapiens) (P05177 whole entry, looked up): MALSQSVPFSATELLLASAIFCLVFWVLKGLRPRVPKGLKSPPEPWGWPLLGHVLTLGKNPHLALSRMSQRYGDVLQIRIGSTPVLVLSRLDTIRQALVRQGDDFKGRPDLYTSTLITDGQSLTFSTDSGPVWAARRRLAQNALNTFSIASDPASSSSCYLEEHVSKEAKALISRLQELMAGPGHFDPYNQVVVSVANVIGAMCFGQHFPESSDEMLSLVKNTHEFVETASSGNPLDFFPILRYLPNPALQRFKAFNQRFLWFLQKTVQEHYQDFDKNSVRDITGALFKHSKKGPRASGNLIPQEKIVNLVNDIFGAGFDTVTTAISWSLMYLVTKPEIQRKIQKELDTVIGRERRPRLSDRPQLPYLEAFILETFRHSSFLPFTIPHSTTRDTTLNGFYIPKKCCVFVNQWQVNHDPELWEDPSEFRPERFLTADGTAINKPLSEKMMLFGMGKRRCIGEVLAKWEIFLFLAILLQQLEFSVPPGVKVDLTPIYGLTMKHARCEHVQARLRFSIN
# Method in brief: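 O-Demethylation of luciferin 6' methyl ether by human CYP1A2 is monitored as luciferase luminescence. Substrate sits at Km (100uM); enzyme is 20nM. Values are scaled to 57 uM furafylline as maximal inhibition.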
# [4] = NFAT Signaling Pathway (AID 444); details: Jurkat NFAT-bla M1, carbachol, beta-lactamase ratio, 5 h; at 7.69 µM (top of the series) unless noted;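 further: carbachol stimulus at about its EC50 of 1 µM final; on the % scale 0 is the no-effect control and ±100 the full control effect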
# Method in brief: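 Read-out: CCF4 FRET ratio (460 nm/530 nm) after 1 h RT dye loading, used for %activity and AC50 from titration series. Cells: Jurkat NFAT-β-lactamase/M1 line, treated with compound plus 1 uM carbachol for 5 h, 37 °C.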
# [5] = Stat Signaling Pathway (AID 446); details: ME-180 (cervical carcinoma) SIE beta-lactamase reporter, IL-6 stimulated, 5 h; at 7.69 µM (top of the series) unless noted;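 further: ME-180 cervical cancer cells given 40 pM IL-6 alongside compound; SIE-controlled beta-lactamase reporter measured as 460/530 nm FRET emission ratio; on the % scale 0 is the no-effect control and ±100 the full control effect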
# Method in brief: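 FRET read-out (405 nm excitation, 460/530 nm emission) of a beta-lactamase reporter under a STAT-inducible element in ME-180 cervical carcinoma cells. Cells with compound receive 40 pM IL-6 for 5 h. Values are normalised to AC90 stimulation and AC90 JAK-inhibitor controls.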
# [6] = biological target: Glucocorticoid receptor (Homo sapiens) (UniProt P04150); experiment: GR-GFP Redistribution (AID 450;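 active means compounds whose dose series gives a full or clear partial fitted curve of increased nuclear translocation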; further: potency means the concentration at half of the fitted maximal effect); details: U2OS GR-GFP nuclear translocation, laser cytometry, 2 h
# Sequence of Glucocorticoid receptor (Homo sapiens) (P04150 whole entry, looked up, the tested form may be a part): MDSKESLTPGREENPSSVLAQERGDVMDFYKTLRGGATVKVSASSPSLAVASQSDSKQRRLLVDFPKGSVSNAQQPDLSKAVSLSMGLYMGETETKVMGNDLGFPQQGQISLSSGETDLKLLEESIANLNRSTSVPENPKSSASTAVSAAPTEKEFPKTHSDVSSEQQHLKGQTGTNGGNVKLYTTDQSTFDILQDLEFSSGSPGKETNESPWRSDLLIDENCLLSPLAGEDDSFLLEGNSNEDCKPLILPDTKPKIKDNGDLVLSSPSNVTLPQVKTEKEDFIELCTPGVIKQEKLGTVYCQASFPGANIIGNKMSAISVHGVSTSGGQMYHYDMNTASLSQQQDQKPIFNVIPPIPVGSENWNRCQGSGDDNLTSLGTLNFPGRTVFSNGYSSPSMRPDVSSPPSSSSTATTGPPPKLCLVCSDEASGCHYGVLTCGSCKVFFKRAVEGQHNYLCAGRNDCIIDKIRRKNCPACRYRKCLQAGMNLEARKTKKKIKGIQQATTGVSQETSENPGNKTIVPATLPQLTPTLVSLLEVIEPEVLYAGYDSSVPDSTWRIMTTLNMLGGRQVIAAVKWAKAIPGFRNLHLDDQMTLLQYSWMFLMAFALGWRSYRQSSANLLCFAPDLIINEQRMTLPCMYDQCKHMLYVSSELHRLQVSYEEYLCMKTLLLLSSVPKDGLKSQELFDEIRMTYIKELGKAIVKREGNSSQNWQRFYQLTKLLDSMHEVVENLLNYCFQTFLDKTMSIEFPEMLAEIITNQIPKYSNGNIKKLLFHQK
# [7] = biological target: Glucocorticoid receptor (Homo sapiens) (UniProt P04150); experiment: GR-EFC Redistribution (AID 451; calls by dose curve; further: potency means the concentration at half of the fitted maximal effect); details: CHO-K1 GR-EFC translocation, beta-gal luminescence, 2 h
# Method in brief: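 Translocation of GR-ED fusion to nuclear EA restores b-gal, read by luminescence after 1 h room-temperature detection. Engineered CHO-K1 biosensor cells, 1,000/well, exposed 2 h at 37 C to titrations up to 46 uM final.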
# [8] = biological target: Mitogen-activated protein kinase 10 (Mus musculus) (UniProt Q61831); experiment: JNK3 AlphaScreen Assay (AID 530); details: JNK3 lysate, c-Jun phosphorylation; series mostly up to 11.4 µM;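 further: kinase came from lysate of stimulated human HepG2 cells; signal reports phosphorylation of biotinylated GST-cJun 1-79 at Ser73 with 10 µM ATP; on the % scale 0 is the no-effect control and ±100 the full control effect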
# Method in brief: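 qHTS titrations with 15 min compound pre-incubation before adding ATP (10 uM final). Read-out: AlphaScreen of Ser73-phosphorylated biotin-GST-cJun using HepG2 lysate JNK3 activated by IL-1β and TNFα.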
# [9] = biological target: 3',5'-cyclic-AMP phosphodiesterase 4B (Homo sapiens) (UniProt Q07343); experiment: qHTS Assay for Inhibitors of PDE-IV (AID 607; active means well fitted activation curve with a large enough effect in the main read-out, with a control signal flat, not every such curve was filed as active; further: % of control where 0% means no effect); details: HEK293 ACTOne CNG channel cells, membrane potential fluorescence; series mostly up to 22.9 µM
# Sequence of 3',5'-cyclic-AMP phosphodiesterase 4B (Homo sapiens) (Q07343 whole entry, looked up): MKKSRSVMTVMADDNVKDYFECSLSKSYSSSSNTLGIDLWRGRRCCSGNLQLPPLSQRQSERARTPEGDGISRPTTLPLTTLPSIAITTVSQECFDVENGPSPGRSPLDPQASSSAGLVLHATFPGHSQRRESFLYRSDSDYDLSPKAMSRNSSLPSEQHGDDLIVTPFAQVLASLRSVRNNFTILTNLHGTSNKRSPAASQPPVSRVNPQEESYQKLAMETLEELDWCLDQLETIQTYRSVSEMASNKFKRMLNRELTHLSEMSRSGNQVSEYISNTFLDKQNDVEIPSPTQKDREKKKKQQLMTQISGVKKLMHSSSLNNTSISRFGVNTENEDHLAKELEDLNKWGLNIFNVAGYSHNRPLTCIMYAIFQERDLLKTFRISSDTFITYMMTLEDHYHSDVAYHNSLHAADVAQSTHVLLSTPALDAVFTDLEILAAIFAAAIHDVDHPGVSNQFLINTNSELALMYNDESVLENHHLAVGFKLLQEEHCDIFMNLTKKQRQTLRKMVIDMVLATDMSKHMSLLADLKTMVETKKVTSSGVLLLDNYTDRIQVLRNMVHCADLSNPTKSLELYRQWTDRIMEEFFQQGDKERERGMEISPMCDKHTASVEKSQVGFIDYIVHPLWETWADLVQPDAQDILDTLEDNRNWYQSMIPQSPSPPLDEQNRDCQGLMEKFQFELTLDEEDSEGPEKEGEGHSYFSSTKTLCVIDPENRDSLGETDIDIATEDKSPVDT
# Method in brief: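 Cell-based read-out of cAMP via a modified cyclic nucleotide-gated channel and membrane potential dye (535/590 nm) in HEK293 cells expressing PDE4 endogenously. Compounds tested up to 22.9 uM final; 100 uM RO 20-1724 reference.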
Compound,Potency [1],"activity change, negative = inhibition [2]",Potency [3],"activity change, negative = inhibition [4]","activity, negative = inhibition [5]",Potency [6],Potency [7],Potency [8],Potency [9],"activity change, negative = inhibition [3]"
NCCCc1ccc2oc3ccccc3c2c1,> 11.4 µM,19.9%,0.0316 µM (active),14.4%,0.365%,> 46 µM,> 9.22 µM,inactive,inactive,
NCCNc1ncnc2ccc(Cl)cc12,11.7 µM,5.69%,1 µM (active),-9.27%,-14.9%,> 46 µM,> 9.22 µM,inactive,inactive,
N#CC1(Nc2ccc(-c3ccc(NC4(C#N)CCCC4)cc3)cc2)CCCC1,> 11.4 µM,-7.74%,3.16 µM (active),14.8%,19%,> 46 µM,> 9.22 µM,inactive,inactive,
CC1=NCC[N@@+]1(CCc1ccccc1)Cc1ccccc1,> 11.4 µM,-5.92%,inactive,-20.4%,11.6%,> 46 µM,> 9.22 µM,inactive,inactive,
C=CCSc1nc2ccccc2c(=O)n1Cc1ccco1,> 11.4 µM,-0.523%,0.0251 µM (active),2.6%,-8.01%,> 46 µM,> 9.22 µM,inactive,inactive,
CN(C)CCCCN1CCc2c(n(C)c3ccccc23)C1=O,> 11.4 µM,14%,,5.6%,3.15%,> 46 µM,> 9.22 µM,inactive,inactive,-14.1% [at 2.29 µM]
NC[C@H]1O[C@H](n2cnc3c(N)ncnc32)C[C@@H]1O,> 11.4 µM,-8.42%,inactive,7.55%,9.05%,> 46 µM,> 9.22 µM,inactive,inactive,
Cc1cc(C)c(O)c(Cc2cccc(Cc3cc(C)cc(C)c3O)c2O)c1,> 11.4 µM,0.471%,,11.9%,2.38%,> 46 µM,> 9.22 µM,inactive,inactive,-14.7% [at 2.29 µM]
CN(C)Cc1cc(Cl)c(O)c(CN(C)C)c1,> 11.4 µM,0.0803%,inactive,15.1%,-1.91%,> 46 µM,> 9.22 µM,inactive,inactive,
C[C@@](O)(CNS(=O)(=O)c1ccccc1)c1ccccc1,> 11.4 µM,0.078%,inactive,3.96%,-0.864%,> 46 µM,> 9.22 µM,inactive,inactive,
CC(C)=C[C@H]1[C@@H](COC(=O)c2ccccc2Cl)C1(C)C,> 11.4 µM,8.2%,3.98 µM (active),12.7%,-1.06%,> 46 µM,> 9.22 µM,inactive,inactive,
Cc1n[nH]c2ccccc2c1=O,> 11.4 µM,-6.55%,0.398 µM (active),-1.3%,10.2%,> 46 µM,> 9.22 µM,inactive,inactive,
CN(C)CCCn1c2ccccc2c2cnccc21,> 11.4 µM,1.6%,,2.32%,13.9%,> 46 µM,> 9.22 µM,inactive,inactive,-20% [at 2.29 µM]
C[N+](C)(C)[C@H](Cc1c[nH]c(=S)[nH]1)C(=O)O,> 11.4 µM,4.67%,inactive,-2.8%,9.57%,> 46 µM,> 9.22 µM,inactive,inactive,
O=c1ccnc(SCc2ccc(Cl)cc2)[nH]1,> 11.4 µM,0.709%,inactive,2.66%,6.94%,> 46 µM,> 9.22 µM,inactive,inactive,
CC(=O)[C@@H](C)CCO[C@@]1(C)OCC[C@@H]1C,> 11.4 µM,12.4%,inactive,6.23%,14.8%,> 46 µM,> 9.22 µM,inactive,inactive,

Compound,Potency [1],"activity change, negative = inhibition [2]",Potency [3],"activity change, negative = inhibition [4]","activity, negative = inhibition [5]",Potency [6],Potency [7],Potency [8],Potency [9],"activity change, negative = inhibition [3]"
Cc1ccc(/C(C#N)=C/c2cccc([N+](=O)[O-])c2)cc1,> 11.4 µM,15.2%,3.98 µM (active),-0.124%,11.8%,> 46 µM,> 9.22 µM,inactive,inactive,
O=C(O)[C@@H](Cc1c[nH]c2ccccc12)C(=O)NO,> 11.4 µM,-4.03%,inactive,4.43%,4.19%,> 46 µM,> 9.22 µM,inactive,inactive,
[O-][N+]1(CC[N+]2([O-])CCCCC2)CCCCC1,> 11.4 µM,-8.89%,inactive,2.18%,-8.8%,> 46 µM,> 9.22 µM,inactive,inactive,
C/C(=N\O)c1cccc[n+]1Cc1ccccc1,> 11.4 µM,-1.8%,inactive,-12.3%,11.4%,> 46 µM,> 9.22 µM,inactive,inactive,
C[C@H]1CCCC2(CC[N+](C)(CCC[N+](C)(C)C)CC2)C1 (some centres undefined),11.6 µM,14.2%,inactive,-5.86%,1.53%,> 46 µM,> 9.22 µM,inactive,inactive,
Cc1ccc(S(=O)(=O)Nc2ccccc2C(=O)c2ccc(C)c(C)c2)cc1,> 11.4 µM,5.46%,0.631 µM (active),2.8%,-2.64%,> 46 µM,> 9.22 µM,inactive,inactive,
CCN(CC(=O)O)CC(=O)O,> 11.4 µM,-0.0102%,inactive,0.338%,13.7%,> 46 µM,> 9.22 µM,inactive,inactive,
NCC(=O)Nc1ccc(Cl)cc1C(=O)c1ccc[nH]1,> 11.4 µM,-2.05%,3.16 µM (active),-24.8%,-3.02%,> 46 µM,> 9.22 µM,inactive,inactive,
O=C(O)Cc1cc(Cl)ccc1O,> 11.4 µM,-8.98%,inactive,-0.2%,20.2%,> 46 µM,> 9.22 µM,inactive,inactive,
C/C(=N/NS(=O)(=O)c1ccc(C)cc1)P(=O)(O)O,> 11.4 µM,1.2%,inactive,7.41%,6.08%,> 46 µM,> 9.22 µM,inactive,inactive,
O=C(O)Cn1ccnc1[N+](=O)[O-],> 11.4 µM,9.71%,inactive,-1.99%,6.87%,> 46 µM,> 9.22 µM,inactive,inactive,
C[C@@H](N=C(N)N)C(=O)O,> 11.4 µM,-6.66%,inactive,16.8%,-6.68%,> 46 µM,> 9.22 µM,inactive,inactive,
C/C(CC/C(C)=N/O)=N/O,> 11.4 µM,4.13%,,2.59%,-4.99%,> 46 µM,> 9.22 µM,inactive,inactive,-12.6% [at 2.29 µM]
COc1ccc2[nH]c3cc4c(=O)c5cc(OC)ccc5[nH]c4cc3c(=O)c2c1,> 11.4 µM,-2.15%,,-1.64%,-1.86%,> 46 µM,> 9.22 µM,inactive,inactive,-6% [at 2.29 µM]
COc1ccc(CSC2=C(C#N)C(=O)NC3(CCCCC3)S2)cc1,> 11.4 µM,4.52%,,7.32%,1.46%,> 46 µM,> 9.22 µM,inactive,inactive,-5.8% [at 2.29 µM]
